The assay concerns the target AMP-activated protein kinase, AMPK (Homo sapiens) (UniProt P54646+O43741+P54619+Q9UGJ0+Q9Y478+Q13131+Q9UGI9). Kind of assay: AMP-dependent Kinase enzyme assay. An in vitro enzyme assay that detects ADP turnover that is directly proportional to AMPK activity. This uses naive AMPK that is activated during the assay with MK-8722. The class given is functional. Further details: scale not given: direction of the effect not stated beside the values. To be noted: 30 µM.
As for `COc1ccc(C(=O)N2C[C@@H](NC(=O)N(C)C)[C@H](C(C)C)C2)c(OC)n1`, the Percent Effect amounted to 1.82%.

On to `Cc1cc(S(=O)(=O)N(CCO)C2CC2)ccc1F`, for which the Percent Effect is 0.797%.

Turning to `CC(C)c1nccc(CN(C)Cc2cnn(-c3ccccc3)c2)n1`, the Percent Effect is -5.06%.

As for `CC(C)C(C(N)=O)c1cccc(Cl)c1` (centres undefined), the Percent Effect was -2.67%.

With `CN(C)c1nc(N)nc(CN2CCCC(c3ccccc3)CC2)n1` (centres undefined), the Percent Effect is -3.69%.

For `Cc1ccc(-n2cc(C(=O)NCc3nnc4n3CCCCC4)nn2)cc1`, the Percent Effect was determined as 5.45%.

`CC(C)(NCCOc1ccc(CC#N)cc1)c1nccs1`: the Percent Effect is -2.44%.

As to `Cc1cc(N(C)CC2COc3ccccc3O2)nc(C)n1` (centres undefined), the Percent Effect turned out to be 1.48%.

For `Cc1ccc2[nH]c(CN(C)Cc3ccccc3C(=O)O)nc2c1`, the Percent Effect stood at 4.71%.

Regarding `O=C(CCn1ccnc1)N1CCC(c2nnc(-c3ccccn3)o2)CC1`, the Percent Effect was 1.44%.

`CCNC(=O)[C@@H]1C[C@H](N)CN1c1cc(CC)nc(N(C)C)n1`: the Percent Effect is -13.7%.

On to `Cc1c(NC(=O)N(C)CCO)cccc1OC1CCCC1`, for which the Percent Effect is -3.01%.

As to `CCc1noc(C(C)Sc2nnc(C3CC3)n2CC(N)=O)n1` (centres undefined), the Percent Effect was -8.4%.

Regarding `CCCOC1CCCN(c2ncnc3c2CCN(C(=O)C2CC2)C3)C1` (centres undefined), the Percent Effect turned out to be 3.46%.

In the case of `CCc1nn(C)c(Cl)c1CN(CC)Cc1cnn(CC)c1`, the Percent Effect was found to be 1.72%.

Consider `CC(C)(C)c1n[nH]cc1CNC1CCC(C(F)(F)F)CC1` (centres undefined), for which the Percent Effect came to 3.78%.

With `CC(C)c1cc(C2CCN(C(=O)Cn3cnc4ccccc43)CC2)[nH]n1`, the Percent Effect came to 10.5%.

Consider `CCSc1cc(C(=O)N(Cc2cnn(C)c2)C(C)C)ccn1`, for which the Percent Effect is 1.44%.

Consider `Cc1nn(C)c(C)c1C1COCCN1C(=O)CSC(C)(C)C` (centres undefined), for which the Percent Effect was -7.18%.

Take `Cc1cc(NCCc2nc(C)c[nH]2)nc(-c2ccccc2O)n1`: the Percent Effect came to 17.8%.

Consider `COc1ccccc1C(NC(=O)CN(C)C(C)C)c1noc(C)n1` (centres undefined), for which the Percent Effect is -4.19%.

In the case of `CN(Cc1nc(N)nc(N(C)C)n1)Cc1cccc2ccccc12`, the Percent Effect is -3.23%.

`CN(C)c1cc2c(nn1)CCN(C(=O)c1ccc(-n3cccn3)nc1)C2`: the Percent Effect came out at 2.65%.

As to `CNC(=O)Cc1ccc(NC(=O)NCc2nc(C)sc2C)cc1`, the Percent Effect was 0.571%.

Take `Cc1ncc(CNC(=O)NCC(C)Oc2ccccc2F)s1` (centres undefined): the Percent Effect is 6.1%.

Take `CN(C)S(=O)(=O)c1ccc(=O)n(CC2CCCCO2)c1` (centres undefined): the Percent Effect was found to be 8.37%.

With `OCc1cccc(OCc2ccon2)c1`, the Percent Effect is 4.35%.

As to `Cc1ccc(S(=O)(=O)N(C)CC(C)O)c(F)c1` (centres undefined), the Percent Effect amounted to 8.59%.

`CCS(=O)(=O)NCc1nc(C)cc(N2CCCC2)n1`: the Percent Effect is 2.4%.

As to `CCN(C(=O)Cn1cc(NC(=O)C(C)(C)C)cn1)c1ccccc1`, the Percent Effect was -3.26%.

`CN1CC(C(=O)NCCc2ccc(Br)cc2F)CC1=O` (centres undefined): the Percent Effect worked out at 7.63%.

For `CC(C(=O)NCC(C)(C)c1ccc(Br)cc1)n1cncn1` (centres undefined), the Percent Effect came to 0.177%.

As to `COc1ccc(Br)cc1S(=O)(=O)N(C)Cc1ccc(N(C)C)cc1`, the Percent Effect is -1.52%.

Regarding `CCC(C(=O)NC1(C(N)=O)CCCC1)n1cccn1` (centres undefined), the Percent Effect is -1.13%.

In the case of `CC(Oc1cccc(Cl)c1)C(=O)Nc1cnn(CCN(C)C)c1` (centres undefined), the Percent Effect was -7.28%.

As to `CCc1nc(CNc2cc(C)nc(-c3cccnc3)n2)cs1`, the Percent Effect was -0.151%.

Take `Cn1cccc1CN(C(=O)CC(CC(=O)O)c1cccs1)C1CC1` (centres undefined): the Percent Effect is -2.3%.

As for `COCCN(CCOC)C(=O)c1cnn(C)c1C`, the Percent Effect is -3.12%.

For `CSCCC(NC(=O)c1ccco1)C(=O)N(C)Cc1ccsc1` (centres undefined), the Percent Effect is -5.54%.

The values are drawn from ChEMBL document CHEMBL3988442, “University of Dundee, Small-Polar-MMV Screening Library” (2021).
